Results published in PubChem BioAssay AID652134 (The Scripps Research Institute Molecular Screening Center, 2013).
In all, about 2,400 compounds went through this assay and about 2,100 (88%) were called active. So high a share suggests a set chosen from earlier hits. The list is a sample of the results. Values without a mark were called inactive.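 How the source made its calls: active means inhibition above the average of every tested compound plus 3 SD (cut at about 3.8% in these data); inactive means the rest.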

Target: Nuclear receptor subfamily 0 group B member 1 (Homo sapiens) (UniProt P51843)
Sequence (P51843 whole entry, looked up): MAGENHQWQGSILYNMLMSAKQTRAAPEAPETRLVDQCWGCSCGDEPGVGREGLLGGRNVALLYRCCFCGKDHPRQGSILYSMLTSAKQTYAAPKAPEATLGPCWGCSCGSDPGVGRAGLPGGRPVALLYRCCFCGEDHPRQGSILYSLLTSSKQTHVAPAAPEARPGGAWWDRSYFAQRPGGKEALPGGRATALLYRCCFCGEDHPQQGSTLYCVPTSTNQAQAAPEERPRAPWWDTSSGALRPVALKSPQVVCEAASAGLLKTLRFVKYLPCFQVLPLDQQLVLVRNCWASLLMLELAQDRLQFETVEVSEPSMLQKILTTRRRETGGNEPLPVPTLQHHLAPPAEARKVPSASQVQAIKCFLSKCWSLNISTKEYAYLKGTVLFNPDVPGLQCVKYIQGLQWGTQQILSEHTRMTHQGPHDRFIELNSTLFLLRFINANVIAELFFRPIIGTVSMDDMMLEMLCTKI
Assay: DAX1 (NR0B1) inhibitors relieving SF-1 repression, confirmation, cell-based, luminescence, HEK293T, full-length DAX-1, SF-1 activated StAR promoter (AID 652134);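 further: 0% = DAX-1 cells with DMSO and 100% = no DAX-1 control cells with DMSO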
Conditions: HEK293T StAR-promoter luciferase reporter, SF-1/DAX-1 repression; at 6.8 µM; stronger effect = higher value

Row | SMILES | inhibition
1 | O=C(NC(=S)Nc1ccc(Cl)cc1Cl)C1CC1 | 5.19% (active)
2 | O=C(Nc1ccc2c(c1)CCC2)c1ccc(Br)s1 | 15.1% (active)
3 | CC(C)(O)C#Cc1ccc(CNC[C@H]2O[C@@H](n3cnc4c(=O)[nH]c(N)nc43)[C@H](O)[C@@H]2O)s1 | -1.28%
4 | O=C(O)c1cccc(N=NN2CCCCCC2)c1 | 15% (active)
5 | Cc1c(C(=O)Nc2ccccn2)oc2ccc(Br)cc12 | 12.8% (active)
6 | Cc1cc(C)c(C)c(S(=O)(=O)N2CCN(C(=O)c3ccc4c(=O)n5c(nc4c3)CCC5)CC2)c1C | 0.85%
7 | CC(Oc1ccccc1[N+](=O)[O-])C(=O)N/N=C/c1ccoc1 (configuration not stated) | 1.13%
8 | CC(=O)Nc1cccc(-c2csc(Nc3cccc(C)n3)n2)c1 | 10.7% (active)
9 | Cc1csc(SCC(=O)Nc2sccc2C#N)n1 | 16.1% (active)
10 | Cc1ccnc(NC(=O)CCNS(=O)(=O)c2ccc(C)c(C)c2)c1 | 14% (active)
11 | O=C(c1cnn2ccccc12)N1CCc2ccccc21 | 9.73% (active)
12 | O=C(Nc1ccn(Cc2ccccc2)n1)c1n[nH]c([N+](=O)[O-])c1Cl | 10.4% (active)
13 | O=C(Nc1ccccc1)c1ccc2c(c1)OCCCO2 | 15.6% (active)
14 | CN(C(=O)c1cc2c(=O)n3ccccc3nc2s1)C1CCCCC1 | 9.28% (active)
15 | Cc1nc(NC(=O)c2ccc3c(c2)OCCO3)ccc1Br | 12.1% (active)
16 | Cn1ccnc1SCC(=O)Nc1ccc2c(c1)OCCO2 | 10.6% (active)
17 | CCCc1cc(C(=O)Nc2ccc(C(=O)OC)cc2)cs1 | 3.03%
18 | S=C(c1ccc(-c2ccccc2)o1)N1CCCCC1 | 11% (active)
19 | O=c1c2c(nc3cc(-c4cccc(Cl)c4)[nH]n13)CCCC2 | 22.3% (active)

Row | SMILES | inhibition
20 | CCOc1ccc(S(=O)(=O)Nc2cccc(C(=O)NCC3(N4CCCCC4)CCCCC3)c2)cc1 | 8.51% (active)
21 | CCCNC(=O)C1CC(=O)N(c2ccc(OCc3ccccc3)cc2)C1 (configuration not stated) | 14.4% (active)
22 | COc1ccccc1CCC(=O)OCC(=O)N1CCN(S(=O)(=O)c2ccc(C)cc2C)CC1 | 1.66%
23 | CC(C)(C)c1csc(NC2=NS(=O)(=O)c3ccccc32)n1 | 11.5% (active)
24 | Nc1c(C(=O)Nc2ccc3c(c2)OCCO3)nnn1Cc1ccccc1 | 12.5% (active)
25 | Cc1nc2cc(NC(=O)Nc3cccc(F)c3)ccc2n1C | 15.5% (active)
26 | COc1ccc(C(=O)NCC[N+](C)(C)C)cc1 | 1.64%
27 | C/C(=N\NC(=O)c1ccccc1F)c1ccccn1 | -7.54%
28 | NS(=O)(=O)c1ccc2nc(NC(=O)C3=COCCO3)sc2c1 | 9.88% (active)
29 | O=C(c1cnn(-c2ccc(Cl)cc2)c1)c1ccccc1O | 11.7% (active)
30 | COc1cc(OC)c(C(=O)NNC(=O)c2ccc(NS(=O)(=O)c3cccs3)cc2)cc1OC | 1.04%
31 | O=C(Nc1ncccc1O)c1ccc(C(=O)c2ccccc2)cc1 | 51.3% (active)
32 | O=C(NCC1CCCO1)c1cc2c(s1)CCCC2 (configuration not stated) | 5.13% (active)
33 | COc1ccc(CCNC(=O)COC(=O)Cc2ccccc2F)cc1 | 0.17%
34 | O=C(NCCOc1ccccc1)c1ccccc1F | 13.3% (active)
35 | Cc1ccc(-c2nc3ccc(Br)cn3c2Cc2ccccc2C(F)(F)F)cc1 | 5.68% (active)
36 | COc1cc(C2c3cc4c(cc3C(O)C3COC(=O)C23)OCO4)cc(OC)c1OC (configuration not stated) | 19.5% (active)
37 | CCOc1cccc(/C=C/c2ccc3ccccc3n2)c1OC(C)=O | 10.4% (active)
38 | CC(C)c1ccc(Nc2ncccc2C#N)cc1 | 5.79% (active)

Row | SMILES | inhibition
39 | CC1CCCN(c2ccc(C(=O)NCCc3ccccc3)cn2)C1 (configuration not stated) | 7.54% (active)
40 | CNCC(O)c1ccc(O)c(O)c1 (configuration not stated) | 3.72% (active)
41 | O=C(c1cc(-c2cccs2)on1)N1CCCCC1 | 12.9% (active)
42 | O=C(Nc1ccc(Cl)c(Cl)c1)c1ccccc1NC(=O)C1CC=CCC1C(=O)O (configuration not stated) | 7.46% (active)
43 | O=C(Nc1ncccc1O)c1ccc(S(=O)(=O)N2CCCC2)cc1 | 10.3% (active)
44 | Cc1cc(N)n2nc(-c3ccc(C(C)(C)C)cc3)cc2n1 | 13.7% (active)
45 | Cc1cccc(NC(=O)/C=C/c2ccc3c(c2)OCO3)n1 | 13.6% (active)
46 | O=C(N/N=C\C1CC=CCC1)c1ccc(Br)o1 (configuration not stated) | 0.48%
47 | Cc1ccnc(NC(=O)CNC(=O)c2ccccc2)c1 | 3.68% (active)
48 | O=[N+]([O-])c1ccc2oc(-c3cccc(O)c3)nc2c1 | 10.7% (active)
49 | Nc1ccc2nn(-c3ccc(Cl)cc3)nc2c1 | 15.9% (active)
50 | Cc1nn(-c2ccc([N+](=O)[O-])cc2)c(N)c1-c1ccccc1 | 15.1% (active)
51 | COc1cccc(/C=C/C(=O)Nc2ccc3c(c2)OCCO3)c1 | 3.84% (active)
52 | CCCc1cc(C(=O)Nc2ccc(Cl)cn2)cs1 | 8.76% (active)
53 | O=c1oc(/C=C/c2ccccc2)nc2ccccc12 | 11.2% (active)
54 | CC(C)Cc1cc(C(=O)NCCc2ccccc2)no1 | 8.87% (active)
55 | O=C1C(C=NCC2CCCO2)=C(O)c2ccccc21 (configuration not stated) | 7.49% (active)
56 | O=C(NCCc1ccc(F)cc1)c1ccc2nccnc2c1 | 12.4% (active)
57 | COc1ccc(-c2csc(Nc3ccccn3)n2)cc1 | 12.8% (active)
